The subject of experiment [1] is Jurkat. Put plainly: mean cell size (FSC-A) relative to DMSO control (fraction of control); higher = larger cells. As to conditions: 48 h. In outline:
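Jurkat cells seeded at 600 cells/µl were incubated 1 h, then exposed for 48h to the Enzo Screen-Well FDA Approved Drug Library v2.0 at 25µM in 0.9% (v/v) final DMSO. Drugs that cut counts below 20% of controls were diluted 10-fold and retested, down to 25nM. Cell count and mean cell size (forward scatter area) were read on an Accuri C6 flow cytometer, relative to solvent-only controls. Plates held 6-12 controls; values are means of 3 biological replicates.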

Experiment [2] relates to Jurkat. Put plainly: cell count relative to DMSO control (fraction of control); higher = more cells (less growth inhibition). Conditions: 48 h.

Counter-ions that a name gives are not always drawn. ± gives the standard deviation.

In the experiment on Jurkat [1], `CC(C)c1cccc(C(C)C)c1O` [Propofol] (concentration: 25 µM) displayed a mean cell size of 0.972 ± 0.025. The molecule also showed a cell count with Jurkat [2] of 1.11 ± 0.027.
As to `O=C1Nc2ccc(Cl)cc2C(c2ccccc2Cl)=NC1O` (centres undefined) [Lorazepam] (concentration: 25 µM), the mean cell size in the experiment with Jurkat [1] amounted to 0.927 ± 0.03. In addition, in the experiment on Jurkat [2], the cell count came out at 0.912 ± 0.056.
With `CCN(C)C(=O)Oc1cccc([C@H](C)N(C)C)c1` [Rivastigmine Tartrate] (concentration: 25 µM), the mean cell size in the experiment on Jurkat [1] stood at 1.01 ± 0.022. The cell count in the experiment on Jurkat [2] was found to be 0.843 ± 0.13.
The corresponding values for `COc1cc2c(c(OC)c1OC)-c1ccc(OC)c(=O)cc1[C@@H](NC(C)=O)CC2` [Colchicine] (concentration: 25 nM) are 0.967 ± 0.026 and 0.071 ± 0.007.
`CN(C)[C@@H]1C(=O)C(C(N)=O)=C(O)[C@@]2(O)C(=O)C3=C(O)c4c(O)cccc4[C@@](C)(O)[C@H]3[C@H](O)[C@@H]12` [Oxytetracycline·HCl] (concentration: 25 µM) had a mean cell size in the experiment with Jurkat [1] of 0.894 ± 0.014. In the experiment on Jurkat [2], this molecule showed a cell count of 0.884 ± 0.1.
In the case of `Oc1ccc2c(c1)[C@@]13CCCC[C@@]1(O)[C@@H](C2)N(CC1CCC1)CC3` [Butorphanol-(+)-Tartrate (Schedule Iv)] (concentration: 25 µM), the mean cell size in the experiment with Jurkat [1] was found to be 0.952 ± 0.049. The molecule further came in with a cell count in the experiment with Jurkat [2] of 0.586 ± 0.075.
The molecule `CC(C)N(CCC(C(N)=O)(c1ccccc1)c1ccccn1)C(C)C` (centres undefined) [Disopyramide] (concentration: 25 µM) gave a mean cell size with Jurkat [1] of 0.985 ± 0.041. In the experiment with Jurkat [2], the cell count came to 0.733 ± 0.14.

The record behind these values is the supplement of paper PMC4709259.
